A selection: hits, their analogues and other compounds. The true share with any hit is near 22%.
Pf growth 96h: Primary qHTS for delayed death inhibitors of the malarial parasite plastid, 96 hour incubation. P. falciparum luciferase reporter growth, 96 h. Potency, µM (highest dose often 28.7 µM), without a hit: top-dose activity change, negative = inhibition, usual class: inhibitors. 320,000 compounds, 6.9% hits. AID 504834, 2011; note: potency is the fitted concentration of half-maximal effect; % is set by controls: 0 for no effect and ±100 for the full control effect
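Two parasite generations (96 h, 37 C, 5% CO2) of compound exposure in infected erythrocytes (0.05% parasitemia, 2% hematocrit). Luciferase-reporter P. falciparum; decreased luminescence indicates inhibited growth, aimed at apicoplast-acting delayed death.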
Shiga toxin inh: A qHTS for Small Molecule Inhibitors of Shiga Toxin; Vero cells, Shiga toxin protein synthesis inhibition reporter; inhibition, % at 38.7 µM; 290,000 compounds, 9.2% hits; in the data active = inhibition mostly above about 28%, no sharp cut-off; inactive = mostly below about 43%; note: 0% is about no effect
Pf growth 48h: Primary qHTS for delayed death inhibitors of the malarial parasite plastid, 48 hour incubation. P. falciparum luciferase growth in erythrocytes, 48 h. Potency, µM (series often up to 28.7 µM), for inactives: at the highest dose activity change, negative = inhibition, hits mostly inhibitors. 310,000 compounds, 5.9% hits; note: potency is the fitted concentration of half-maximal effect; % is set by controls: 0 for no effect and ±100 for the full control effect
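Here the parasites carry a stable luciferase gene and grow inside erythrocytes in Albumax-based RPMI medium with compound for one erythrocytic cycle. Activity is scored as loss of luminescent signal.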
CHX counter: Cycloheximide Counterscreen for Small Molecule Inhibitors of Shiga Toxin; cell reporter, cycloheximide protein synthesis inhibition counterscreen; max response, %; 300,000 compounds, 12% hits; in the data active = max response mostly above about 13%, no sharp cut-off; inactive = mostly below about 14%; note: read at 38.3 µM for the half of the compounds with a filed dose; 0% is about no effect
LmPK inhibitor: qHTS Assay for Inhibitors of Leishmania Mexicana Pyruvate Kinase (LmPK) | purified LmPK, Kinase-Glo ATP luminescence, 1 h | Potency, µM (highest dose often 57.5 µM), for inactives: at the top dose activity change, negative = inhibition, usual class: inhibitors | 290,000 compounds, 0.37% hits; note: potency is the fitted concentration of half-maximal effect; % is set by controls: 0 for no effect and ±100 for the full control effect
Target sequence (Q27686 whole entry, looked up): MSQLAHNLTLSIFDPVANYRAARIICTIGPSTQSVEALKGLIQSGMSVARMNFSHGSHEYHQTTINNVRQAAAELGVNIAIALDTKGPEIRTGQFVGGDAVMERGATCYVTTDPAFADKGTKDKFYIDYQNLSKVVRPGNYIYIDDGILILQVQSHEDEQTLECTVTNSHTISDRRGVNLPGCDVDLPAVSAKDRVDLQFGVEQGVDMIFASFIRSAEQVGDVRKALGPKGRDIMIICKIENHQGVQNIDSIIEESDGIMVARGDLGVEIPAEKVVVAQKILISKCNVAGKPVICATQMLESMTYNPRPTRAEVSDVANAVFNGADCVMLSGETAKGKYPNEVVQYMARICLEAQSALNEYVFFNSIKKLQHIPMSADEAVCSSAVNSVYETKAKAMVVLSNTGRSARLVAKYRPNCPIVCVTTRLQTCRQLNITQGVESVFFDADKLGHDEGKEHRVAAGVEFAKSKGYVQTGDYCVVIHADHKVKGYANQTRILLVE
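Kinase-Glo luminescence read after 1 h RT reaction of 0.1 nM LmPK with 0.5 mM PEP and 0.1 mM ADP. Activity scaled between uninhibited and enzyme-free controls.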
Numbers without * were called inactive; [ ] = another dose, or the depositor's remark. Unless noted, calls come from the whole dose curve; as a rule, active = well fitted inhibition curve with a large enough effect; inconclusive = small, poorly fitted or top-dose-only effect, or another doubt; inactive = no such curve, though single readings can be large or run the other way.

`CC(=O)N(CC(O)CN(C(C)=O)c1c(I)c(C(=O)NC[C@@H](O)CO)c(I)c(C(=O)NC[C@@H](O)CO)c1I)c1c(I)c(C(=O)NC[C@@H](O)CO)c(I)c(C(=O)NC[C@@H](O)CO)c1I` gave Pf growth 96h 7%[12.8 µM] and Pf growth 48h 5%[12.8 µM].
COc1ccc(Cc2nc3ccc(C(=O)N4C[C@@H](C)O[C@@H](C)C4)cc3o2)cc1OC was read as Pf growth 96h 23%, Shiga toxin inh 62*, Pf growth 48h inconclusive, CHX counter 44* and LmPK inhibitor 0%.
For CN(C)c1ccc(C(=C2C=CC(=[N+](C)C)C=C2)c2c(O)c(S(=O)(=O)[O-])cc3cc(S(=O)(=O)O)ccc23)cc1 the results were Pf growth 96h 6µM* and Pf growth 48h inconclusive.
Screening Cc1ccc(C(=O)/C=C2/NC(=O)CS2)cc1 returned Pf growth 96h 184%, Shiga toxin inh 45*, Pf growth 48h 185%, CHX counter 25* and LmPK inhibitor -10%.
For CCN(CC)CCNC(=O)COc1ccc(Cl)cc1 the results were Pf growth 96h -7% and Pf growth 48h -5%.
For CCOc1ccc(NC(=O)c2cc3ccccc3cc2O)cc1 the results were Pf growth 96h 1.9µM*, Shiga toxin inh 60*, Pf growth 48h 1µM*, CHX counter 30* and LmPK inhibitor 6%.
Screening Cc1ncoc1C(=O)N1CCCC(N2CCN(c3ccccc3F)CC2)C1 (stereo not drawn) returned Pf growth 96h inconclusive, Shiga toxin inh 2, Pf growth 48h inconclusive, CHX counter -1 and LmPK inhibitor 8%.
Screening Cc1ccc(CSCCNC(=O)c2ccc(Cl)c(S(=O)(=O)N3CCOCC3)c2)cc1 returned Pf growth 96h 5.2µM*, Shiga toxin inh -7, CHX counter -2 and LmPK inhibitor 14%.
For C1=CC2c3ccccc3NC(c3ccncc3)C2C1 (stereo not drawn) the results were Pf growth 96h 13µM*, Shiga toxin inh -15, Pf growth 48h inconclusive, CHX counter 5 and LmPK inhibitor -8%.
COc1ccc(NC(=O)c2ccc3c(=O)n4c(nc3c2)CCCCC4)cc1 was read as Pf growth 96h 5%, Shiga toxin inh 29, Pf growth 48h 0%, CHX counter 21* and LmPK inhibitor 9%.
`CCNc1nc(C)c(CN(C(C)=O)c2ccccc2)nc1C#N` gave Pf growth 96h -15%, Shiga toxin inh -5, Pf growth 48h -7%, CHX counter -2 and LmPK inhibitor -2%.
For N#CC1(c2ccccc2)CCN(C2CC(=O)N(c3cccc(F)c3)C2=O)CC1 (stereo not drawn) the results were Pf growth 96h 8.3µM*, Shiga toxin inh -8, Pf growth 48h 105%, CHX counter -4 and LmPK inhibitor 10%.
For CCc1ccc(C(=O)NC(=S)Nc2ccc(N3CCOCC3)cc2)cc1 the results were Pf growth 96h inconclusive, Shiga toxin inh -7, Pf growth 48h inconclusive, CHX counter -2 and LmPK inhibitor 1%.
O=C(NC1CCCC1)c1cccc(Oc2ccccc2)c1 was read as Pf growth 96h inconclusive, Shiga toxin inh 78*, Pf growth 48h 11%, CHX counter 23* and LmPK inhibitor 2%.
Cc1ccc(NC(=O)c2cc(-c3cccs3)on2)cc1C was read as Pf growth 96h inconclusive, Shiga toxin inh 170*, Pf growth 48h 456%, CHX counter 57* and LmPK inhibitor -4%.
For Cc1cccc(NC(=S)NC(NC(=O)c2ccco2)C(Cl)(Cl)Cl)c1 (stereo not drawn) the results were Shiga toxin inh -13, Pf growth 48h 13µM*, CHX counter 5 and LmPK inhibitor 4%.
For CCCCCCNS(=O)(=O)c1ccc(NC(=O)C2CCCO2)cc1 (stereo not drawn) the results were Pf growth 96h inconclusive, Shiga toxin inh -12, Pf growth 48h -15%, CHX counter -5 and LmPK inhibitor 2%.
Screening O=C(Nc1ccc(O)c(-c2nc3ccccc3s2)c1)C1=COCCO1 returned Pf growth 96h 57%, Shiga toxin inh 1, Pf growth 48h 34%, CHX counter -2 and LmPK inhibitor 3%.

Assay outcomes: PubChem BioAssay, National Center for Advancing Translational Sciences (NCATS)
